This is a sample that favours compounds with a hit; in the whole collection about 4.6% have one here.
TIM10 inh: inhibits growth of TIM10 yeast strain; AID 463195; 1.4% of 330,000 active; S. cerevisiae TIM10 strain growth, BacTiter-Glo luminescence, 24 h; inhibition, % at 10 µM;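 active means inhibition of 40% or more at the single tested concentration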;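 further: wild-type TIM10 isogenic control strain grown at permissive 25 °C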
tim10-1 inh: growth inhibitors of tim10-1 mutant yeast | S. cerevisiae tim10-1 ts strain growth, BacTiter-Glo, 24 h | inhibition, % at 20 µM | 2.2% of 330,000 active;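 active means inhibition of at least 40%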;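 further: mutant grown at 25 °C; 0% = DMSO wells with yeast and 100% = wells holding no yeast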
V-ATPase pH: yeast V-ATPase proton transport regulation by pHLuorin | S. cerevisiae, pHLuorin cytosolic pH fluorescence | response, % at 10 µM | 0.37% of 350,000 active | AID 504577; in the data active means response mostly above about 7.3%, no sharp cut-off; inactive means mostly below about 5.4%; further: actives read high
SKKanGAS inh: inhibitors of SKKanGAS S. pyogenes growth in kanamycin (SK-promoter or general growth effect); BacTiter-Glo, 6 h; inhibition, % at 7.5 µM; 1.3% of 300,000 active; AID 1662;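 active means mean replicate score, as percent of positive control median, at least 50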;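 further: strain carries kanamycin resistance gene driven by streptokinase promoter and grows in 40 µg/ml kanamycin; loss of luminescence reflects streptokinase promoter inhibition or plain growth inhibition; 0% = median of DMSO wells and 100% = positive control at its reference dose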
PfHsp90 set2: growth inhibition of yeast expressing Plasmodium Hsp90 | S. cerevisiae expressing PfHsp90, BacTiter-Glo ATP, 48 h; yeast lacking PDR1 and PDR3 efflux regulators | inhibition, % at 9.4 µM | 0.32% of 310,000 active;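 active means every replicate shows inhibition above about 80%, whatever the replicate mean, limit read from the data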;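 further: 0% = DMSO neutral controls and 100% = 20 µM radicicol positive controls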
tim23-1 inh: inhibits growth of tim23-1 mutant yeast. S. cerevisiae tim23-1 growth, BacTiter-Glo luminescence, 24 h. inhibition, % at 20 µM. 1.3% of 330,000 active. AID 463212;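 active means growth inhibition of the mutant yeast at or above 50%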;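 further: temperature-sensitive mutant grown at 25 °C; plate controls were DMSO-treated mutant yeast for no effect and medium wells lacking yeast for full effect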
tim10-1 confirm: confirmation of tim10-1 mutant yeast growth inhibitors | 56% of 7,400 active | shares compounds with tim10-1 inh | S. cerevisiae tim10-1 ts strain growth, BacTiter-Glo, 24 h | inhibition, % at 20 µM;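 active means inhibition of yeast growth at or above a set limit in either of two repeat tests at 20 µM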;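 further: tim10-1 mutant grown at permissive 25 °C to find synthetic lethal compounds; 0% = DMSO yeast wells and 100% = medium wells without yeast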
TIM10 conf: TIM10 yeast growth inhibition, confirmed. S. cerevisiae tim10 strain growth, BacTiter-Glo luminescence, 24 h. shares compounds with TIM10 inh. 63% of 4,600 active. inhibition, % at 10 µM;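 active means inhibition of yeast growth at or above a set limit in either of two replicates at 10 µM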;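 further: this counterscreen used the strain with wild-type TIM10; 0% = yeast with DMSO and 100% = medium wells lacking yeast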
Starred values were filed as active, the others as inactive; ? = inconclusive; . = no result given; + = active, no number.

SMILES	TIM10 inh	tim10-1 inh	V-ATPase pH	SKKanGAS inh	PfHsp90 set2	tim23-1 inh	tim10-1 confirm	TIM10 conf
O=C(OCc1ccccc1)c1cn(-c2ccccc2)nc1-c1ccncc1	14	38	-2	22	-1	37	.	.
O=[N+]([O-])c1ccc(S(=O)(=O)c2ccccc2)nc1	60*	64*	3	-1	9	47	58*	52*
CCCCn1c(SCC(=O)Nc2cc(C(F)(F)F)cc(C(F)(F)F)c2)nnc1C(CC)N(C)C (stereo not drawn)	28	39	4	0	10	32	.	.
COc1ccc(CNC(=O)c2ccc(NC(=O)C3=CSCCO3)cc2)cc1	10	16	-1	-7	-3	-5	.	.
Cc1ccc2cc(C)c(N3CCN(c4ccccn4)CC3)nc2c1	43*	53*	-1	0	19	41	34*	38*
CN[C@H](C)C(=O)NC[C@H]1O[C@@H](n2cnc3c(N)ncnc32)[C@H](O)[C@@H]1O	-7	7	1	.	-5	19	.	.
O=C(Oc1ccc(F)cc1C(=O)/C=C/c1cccs1)c1cccc([N+](=O)[O-])c1	50*	51*	6	4	-17	21	40*	1
COc1ccc2nc(SC(C)C(=O)NCC(=O)Nc3ccc(F)c(F)c3F)[nH]c2c1 (stereo not drawn)	-8	-1	1	.	-6	7	.	.
COc1ccc(Cl)c2sc(N(CCN(C)C)C(=O)C3=COCCO3)nc12	.	.	1	.	-14	.	.	.
Cc1ccc(Nc2nnc(SCC(=O)c3ccc(Br)s3)s2)c(C)c1	46*	43*	2	29	-19	38	34*	-7
CC(C)Nc1nnc(Sc2ccc(Cl)cc2[N+](=O)[O-])s1	69*	79*	-3	-5	44	48	72*	8
CSc1nc(Oc2ccc(F)cc2)c2ccccc2n1	10	18	-1	-2	10	14	.	.
CCOc1ccc(NC(=O)CCn2c(=O)[nH]c3ccsc3c2=O)cc1	-17	6	0	-7	17	9	.	.
N/C(CCS(=O)(=O)c1ccc(Cl)cc1)=N\OC(=O)c1ccccc1Cl	51*	62*	-3	-4	4	42	71*	50*
Cc1cccc(Cn2nnc3c2C(=O)c2ccccc2C3=O)c1	52*	42*	0	-7	-35	31	27	33*
FC(F)(F)Oc1ccc(NC(=S)Nc2ccc(OC(F)(F)F)cc2)cc1	57*	50*	5	72*	16	49	62*	70*
O=c1cc(-c2ccccc2)[nH]n1-c1ccc([N+](=O)[O-])cc1	23	43*	1	51*	2	25	30	.
Cc1cccc(NC(=O)c2cc([N+](=O)[O-])ccc2N2CCCCC2)n1	47*	43*	-6	3	-42	31	39*	18
CC(=O)Oc1c(-c2ccco2)oc2ccccc2c1=O	62*	53*	-5	-1	-48	48	49*	61*
COc1ccc(C(=O)Nc2ccc(S(=O)(=O)N3CCCC3)cc2)cc1	45*	55*	0	-1	23	37	31	33*
N/C(Cc1ccc(Cl)cc1Cl)=N\OC(=O)Cc1ccc(Cl)cc1	85*	62*	3	-14	8	47	55*	5
Cc1nn(C)c(C(=O)Nc2ccc(S(=O)(=O)NC34CC5CC(CC(C5)C3)C4)cc2)c1Br	58*	54*	-1	53*	?	41	45*	21
COC(=O)C(C(C)=O)C1=C/C(=N\S(=O)(=O)c2ccc(C)cc2)c2ccccc2C1=O (stereo not drawn)	43*	40*	0	7	-5	44	41*	29
Cc1ccnc(Nc2nc(-c3ccccc3)cs2)c1	9	17	1	39	-19	29	.	.
COc1cccc(OC)c1OCCCOc1cccc2cccnc12	9	36	-2	6	.	29	.	.
SMILES	TIM10 inh	tim10-1 inh	V-ATPase pH	SKKanGAS inh	PfHsp90 set2	tim23-1 inh	tim10-1 confirm	TIM10 conf
O=C(NC(=S)Nn1cnc2c(cnn2-c2ccccc2)c1=O)c1ccc(Cl)cc1	25	28	0	6	4	14	.	.
Cc1nc2c(-c3ccc(Cl)cc3)cnn2c2c1CCC2	13	34	1	-14	5	0	.	.
Cc1nc(-c2ccc(S(=O)(=O)Nc3cccc(S(N)(=O)=O)c3)s2)cs1	-23	-19	7	6	-8	-2	.	.
Cc1cc(C)cc(NC(=O)C(OC(=O)c2sccc2C)c2ccccc2)c1 (stereo not drawn)	-13	10	3	-5	-23	3	.	.
O=C(CSC(=S)N1CCCC1)NCC(=O)Nc1ccc(F)c(F)c1	13	12	-1	-6	1	12	.	.
O=C(Oc1cccccc1=O)c1ccccc1	22	12	1	-6	-12	12	.	.
N/C(=N\OC(=O)CCC1CCCC1)c1ccccn1	27	20	-1	-2	1	30	.	.
CCOC(=O)N1CCN(C(=O)/C=C/c2cccc([N+](=O)[O-])c2)CC1	0	-6	1	1	2	11	.	.
Cc1cccc(Nc2nc(-c3cccs3)cs2)n1	30	6	-2	7	0	44	.	.
Cc1ncc(CO)c(/C=N/NC(=S)Nc2ccc(Cl)c(Cl)c2)c1O	92*	51*	-2	66*	28	20	33*	38*
O=C(Nc1ccccc1)Nc1ccc(S(=O)(=O)N2CCCCC2)cc1	51*	43*	3	6	-2	35	32*	-16
N/C(=N\OC(=O)Oc1ccccc1)c1cccc([N+](=O)[O-])c1	-8	2	-2	8	-8	11	.	.
O=C(Nc1cccc(Cl)c1)NC1CCCCC1	50*	41*	0	0	.	36	33*	23
c1coc(C2=Nc3cccc4cccc(c34)N2)c1	49*	47*	1	0	13	49	26	24
CN1c2ccccc2Oc2nnc(N3CCN(Cc4ccccc4)CC3)cc21	75*	41*	-1	6	-2	47	54*	44*

Screens (PubChem)
